Test results reported in PubChem BioAssay AID588489 (Sanford-Burnham Center for Chemical Genomics, 2011).
In all, about 360,000 compounds went through this assay and about 1,300 (0.36%) were called active. This excerpt belongs to a sample that is enriched for actives. Values without a mark were called inactive. Cut-off read from the data, not from the text of the source: active = inhibition above about 35% (passing the limit was not always enough); inactive = the rest.

Each compound was assayed against Polyadenylate-binding protein 1 (Homo sapiens) (UniProt P11940) (assay: PAM2 peptide displacement from PABP1 MLLE – biochemical, fluorescence polarization, FITC-PAM2, GST-MLLE, primary screen (AID 588489;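 note: plate controls were DMSO wells with GST-MLLE for no effect and wells lacking GST-MLLE protein for full effect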)). Conditions: at 20 µM, hits give high values.
Polyadenylate-binding protein 1 (Homo sapiens), sequence (P11940 whole entry, looked up): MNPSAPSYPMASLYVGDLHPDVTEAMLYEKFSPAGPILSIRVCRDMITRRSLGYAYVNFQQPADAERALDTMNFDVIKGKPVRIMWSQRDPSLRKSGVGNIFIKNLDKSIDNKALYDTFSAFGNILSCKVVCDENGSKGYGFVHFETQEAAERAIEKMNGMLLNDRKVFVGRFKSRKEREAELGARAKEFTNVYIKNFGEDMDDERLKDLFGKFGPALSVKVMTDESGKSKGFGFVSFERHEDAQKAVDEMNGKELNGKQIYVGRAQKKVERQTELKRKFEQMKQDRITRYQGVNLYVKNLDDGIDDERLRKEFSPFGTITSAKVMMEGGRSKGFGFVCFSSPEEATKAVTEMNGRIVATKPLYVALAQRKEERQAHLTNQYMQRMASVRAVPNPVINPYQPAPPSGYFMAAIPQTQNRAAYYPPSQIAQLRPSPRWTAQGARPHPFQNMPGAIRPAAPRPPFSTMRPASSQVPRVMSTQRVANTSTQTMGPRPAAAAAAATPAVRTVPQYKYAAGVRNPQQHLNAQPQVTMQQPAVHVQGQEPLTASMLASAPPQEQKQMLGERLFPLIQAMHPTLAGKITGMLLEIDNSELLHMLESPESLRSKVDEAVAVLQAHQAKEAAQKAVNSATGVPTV

| Structure (SMILES) | inhibition |
| --- | --- |
| COc1ccc(Cl)cc1-n1c(=S)sc2c(=O)n(-c3ccc(F)cc3)c(SCC(=O)O)nc21 | 43.8% (active) |
| Cc1cc(=O)n(C)c(=O)n1CCCNc1ccccc1 | -0.23% |
| CCOC(=O)C1CCCCN1Cc1ccc(OC)c(OC)c1OC (stereo unspecified) | 0.49% |
| COc1cc(C(=S)N2CCOCC2)ccc1O | 38.4% (active) |
| Cc1cc([N+](=O)[O-])c(N2CCC[C@@H]2C(=O)O)c([N+](=O)[O-])c1 | 11.4% |
| Cc1cc(Cl)ccc1C(=O)C1CCCN(C(=O)CCN2CCCO2)C1 (stereo unspecified) | -4.82% |
| NNC(=O)CNC(c1ccccc1)c1cc(Cl)ccc1NC(=O)c1ccccc1 (stereo unspecified) | -2.37% |
| COc1ccc(-c2nc(CS(=O)CC(=O)NCc3ccccn3)c(C)o2)cc1 (stereo unspecified) | 61.9% (active) |
| Cc1nc([N+](=O)[O-])nn1C12CC3CC(CC(Br)(C3)C1)C2 | 39.5% (active) |
| NS(=O)(=O)c1ccc(CCNC(=O)c2ccc([N+](=O)[O-])cc2[N+](=O)[O-])cc1 | 5.05% |
| COc1ccc(NS(=O)(=O)c2ccc(F)cc2F)cn1 | -1.17% |
| CC(=O)Nc1ccc(S(=O)(=O)N2CCN(c3ccc([N+](=O)[O-])c(NCCN4CCOCC4)c3)CC2)cc1 | -9.63% |
| O=C(CSc1ccsc1[N+](=O)[O-])N1CCCCC1 | -4.37% |
| COc1ccc(Nc2cc(Cl)ccc2C(=O)O)cn1 | 41.8% (active) |
| N#Cc1ccc(C2=CC(=O)C[C@H](c3ccc(Cl)cc3)C2)cc1 | 6.39% |
| O=C(NC(=S)Nc1ncccn1)c1ccccc1Br | 42.1% (active) |
| CC1(C(=O)Nc2cccc3cccnc23)CCN1C(=O)CCC1CCCC1 (stereo unspecified) | -9.79% |
| O=C(Nc1ccccc1)c1ccccc1Br | -11.2% |
| Cc1cccc(-n2nc3c(c2NC(=O)c2cc4ccccc4o2)CS(=O)(=O)C3)c1 | 2.88% |
| CCC(=O)NNc1cc(=O)c2c(=O)n(C)c(=O)n(C)c2[nH]1 | -6.2% |
| COc1cc(/C=C2/C(=O)ON=C2C)ccc1OCc1cccc(F)c1 | 41.5% (active) |
| C=CC1=C(C(=O)O)N2C(=O)[C@@H](NC(=O)/C(=N\OCC(=O)O)c3csc(N)n3)[C@H]2SC1 | 41% (active) |
| O=C(CN1CCOCC1)Nc1c(-c2ccccc2)c2cc(Br)ccc2[nH]c1=O | 7.03% |
| Cc1cc2cc(CNC(=O)c3cccs3)ccc2[nH]1 | 38% |

| Structure (SMILES) | inhibition |
| --- | --- |
| CCOC(=O)C1CCCN(S(=O)(=O)c2ccc3c(c2)C(C)(C)C(=O)N3C)C1 (stereo unspecified) | 0.52% |
| CC1CCN(C(=S)NC(=O)c2ccccc2Br)CC1 | 15% |
| O=S(=O)(NCc1ccccn1)c1ccc(Br)s1 | -6.68% |
| Cc1ccc(CNC(=O)C2CCN(S(=O)(=O)c3ccc4nc5c(c(C(=O)O)c4c3)CC(C)CC5)CC2)cc1 (stereo unspecified) | -3.02% |
| CCOC(=O)c1c(NC(=O)C2CCN(S(=O)(=O)c3ccc(Cl)cc3)CC2)sc2c1CCCC2 | 1.94% |
| O=S(=O)([N-]c1nc2ccccc2nc1-[n+]1ccc(Cc2ccccc2)cc1)c1ccc(Br)s1 | 43.3% (active) |
| CSCCC(NC(=O)C1CCC(C)CC1)C(=O)NCc1ccco1 (stereo unspecified) | -8.36% |
| CCOc1ccc(NC(=O)CN(C)C(=O)Cc2sc(C)nc2-c2ccc(F)cc2)cc1OCC | -16.1% |
| Cc1c(C)c(C)c(S(=O)(=O)NCCc2ccccn2)c(C)c1C | -6.36% |
| COc1ccccc1C(=O)Oc1ccc(N2C(=O)CCC2=O)cc1 | -2.33% |
| COc1ccc(OC)c(C2N(c3ccccn3)C(=O)C3CCCN32)c1 (stereo unspecified) | -4.22% |
| CCOC(=O)CNC(=O)CSc1nc2cccnc2n1CC | 0.93% |
| O=C(CSc1nnnn1-c1ccccc1)NCc1ccco1 | -13.1% |
| NC(CSC12CC3CC(CC(C3)C1)C2)C(=O)O (stereo unspecified) | 11.7% |
| Cc1ccnc(SC2CC(=O)N(c3ccccc3)C2=O)n1 (stereo unspecified) | 38.2% (active) |
| O=C1NCCn2nc3ccccc3c21 | 0.33% |
| O=C(NCCC(=O)N1O[C@@H]2C=C[C@H]1C2)OCC1c2ccccc2-c2ccccc21 | -4.15% |
| CCOc1cc(C(=S)N2CCOCC2)ccc1O | 20.9% |
| Cc1ccc(N/N=C2\COC(C)(C)CC2=O)cc1 | -0.27% |
| CCc1cc2cc(OC)ccc2nc1SCC(=O)Nc1cc(OC)c(OC)cc1C(=O)O | 19.2% |
| Cc1cccc(CC(=O)N2CCN=C2SCc2ccc([N+](=O)[O-])cc2)c1 | 40.2% (active) |
| O=S(=O)(NC(=S)Nc1ccccc1)c1ccc(F)cc1 | 33.4% |
| CCCCOC(=O)CNc1nnc(SCC(=O)OCC)[nH]c1=O | 38.4% (active) |
| O=C(CN1C(=O)COc2ccc(Cl)cc21)N1CCOCC1 | 8.9% |

| Structure (SMILES) | inhibition |
| --- | --- |
| COc1ccc(C(C#N)Nc2ccc(C)cc2)cc1 (stereo unspecified) | -0.36% |
| CC(C)c1cc(C(=O)N/N=C/c2ccoc2)c(O)c(C(C)C)c1 | -7.21% |
| O=C(NCCC1CCCCN1S(=O)(=O)c1ccccc1)C(=O)NCC1CCCO1 (stereo unspecified) | 1.52% |
| CC1=NOC(=O)/C1=C\c1ccccc1 | 25.2% |
| O=C(COC(=O)/C=C/c1nc2ccccc2s1)Nc1ccccc1Oc1ccccc1 | -5.84% |
| Cc1cccc(NC(=O)COC(=O)CCc2ccccc2)c1C | -0.48% |
| CC(=O)Nc1ccc(SCC(=O)NC(=O)c2ccc(Cl)cc2)cc1 | 15.4% |
| CC(C)N(C(=O)Cn1cc(SCC(=O)N2CCCC2)c2ccccc21)C(C)C | -0.1% |
| CC(=O)Nc1cc(-c2ccccc2F)cn2c(-c3cccc(C(F)(F)F)c3)cnc12 | -12.1% |
| COCCNC(=O)Nc1ccc2nc(-c3ccco3)c(-c3ccco3)nc2c1 | 72.8% (active) |
| COc1ccc(/C=N/Nc2ncnc3sc4c(c23)CCCC4)cc1O | -12.9% |
| CCc1ccc2c(c1)NC(=O)C2(C)Cc1ccc(OC(F)(F)F)cc1 (stereo unspecified) | 8.45% |
| CCCCOc1ccc(C(=O)NCC(=O)OCC(=O)N2CCN(S(=O)(=O)c3ccc(C)cc3C)CC2)cc1 | -5.79% |
| CCc1nc2cccnc2n1-c1ccc(C(=O)O)cc1 | 58.3% (active) |
| O=C(Nc1cc(S(=O)(=O)Nc2ccc(Cl)cc2)ccc1O)c1ccc(F)cc1F | -7.73% |
| COc1cccc(C2SCC(=O)N2c2cccc(C)c2)c1OC (stereo unspecified) | 20.4% |
| COc1ccccc1CNC(=O)CCCn1c(=O)c2ccccc2n(CC(=O)NC2CCCC2)c1=O | 12% |
| COC(=O)c1ccccc1N=NNc1ccc([N+](=O)[O-])cc1 | 18.6% |
| CC(C)CNC(=O)C1(C)CCCN1C(=O)CSc1ccccc1 (stereo unspecified) | 10.8% |
| Cc1nnc(SCC(=O)N2CCOCC2)[nH]c1=O | 11.7% |
| COc1ccc(-c2cc(C3CCN(c4ncccc4[N+](=O)[O-])CC3)[nH]n2)cc1 | 6.76% |
| CN(C)CCCNC(=S)N1CCN(c2nc(-c3ccccc3)cs2)CC1 | -128% |
| CC(=O)Oc1ccc(N(C(C)=O)S(=O)(=O)c2ccc3ccccc3c2)cc1Br | -22.5% |
| COc1ccc(C(c2nnnn2C2CCCC2)N2CCN(C/C=C/c3ccccc3)CC2)cc1 (stereo unspecified) | 9.42% |

| Structure (SMILES) | inhibition |
| --- | --- |
| C/C=C/c1ccc(OCCCCN2CCC(C)CC2)c(OC)c1 | -4.4% |
| O=C1N=C2SCCN2/C1=C\c1c(Cl)cccc1Cl | 38.4% (active) |
| O=S(=O)(Oc1ccccc1C(=S)N1CCOCC1)c1ccc(Cl)cc1 | 44.5% (active) |
| CCN1C(=O)[C@H]2[C@@H](c3ccc(-c4ccc(OC)cc4)cc3)N[C@@](Cc3ccccc3)(C(=O)OC)[C@H]2C1=O | -0.71% |
| CCN(CC)S(=O)(=O)c1ccc(N2CCOCC2)c(NC(=O)C(C)Oc2ccc(F)cc2)c1 (stereo unspecified) | 3.55% |
| CC1(C)C2CC=C(/C=N/NC(=O)c3ccc(Cl)cc3)C1C2 (stereo unspecified) | 10.7% |
| CC(C)(C)n1nc2c(c1NC(=O)c1cc3ccccc3o1)CSC2 | 47.2% (active) |
| CC(C)CCn1cnc2c1c(=O)n(CC(=O)NC(N)=O)c(=O)n2Cc1ccccc1 | -0.54% |
| COC(=O)c1ccc(CNC(=O)c2ccc(S(=O)(=O)N3CCCCCC3)cc2)cc1 | -6.55% |
| CC1=C(C(=O)Nc2ccc(Cl)cc2)C(c2ccco2)NC(=O)N1 (stereo unspecified) | -4.08% |
| O=C(c1ccc(N2CCOCC2)c([N+](=O)[O-])c1)N1CCN(S(=O)(=O)c2cccs2)CC1 | -8.8% |
| Nc1nc(C23CC4CC(CC(C4)C2)C3)cs1 | -0.54% |
| O=C1CSC(c2cccc(F)c2)N1c1ccc(O)cc1 (stereo unspecified) | 1.39% |
| O=c1[nH]c(=O)c2nc3ccccc3nc2[nH]1 | 53.2% (active) |
| COC(=O)c1c(C)[nH]c(C)c1-c1ccc([N+](=O)[O-])cc1 | -2.95% |
| Cc1[nH]c(N)nc(=S)c1CCCNc1ccccc1 | 40.1% (active) |
| Cc1ccc(S(=O)(=O)NNC(=O)Nc2cccc3ccccc23)cc1 | 3.51% |
| Cc1sc2ncn(CC(=O)NCCCC(=O)NCc3ccc(F)cc3)c(=O)c2c1C | -10.9% |
| CC(=O)Nc1cc(-c2ccccc2N(C)C)cn2c(-c3ccc(F)c(Cl)c3)cnc12 | 48.4% (active) |
| Cc1ccccc1NC(=O)CCOc1ccccc1 | 4.98% |
| CCN(CC)C(=O)COc1coc(CN2CCN(Cc3ccccc3)CC2)cc1=O | 9.67% |
| COc1cccc(-n2c(=S)sc3c(=O)n(-c4ccccc4C)c(SCC(=O)O)nc32)c1 | -10.4% |
| CC1(C(=O)NS(=O)(=O)Cc2cccc(Cl)c2)CCN1C(=O)Cc1ccccc1 (stereo unspecified) | -3.36% |
| Cc1ccc(C)c(OCCC(=O)Nc2cccc(S(=O)(=O)N3CCCC3)c2)c1 | 10.9% |
